# Data: PubChem BioAssay (EPA / NIEHS)
# Records with an inconclusive call do not appear. Calls of active or inactive are those of the source. The calls were made as follows, unless noted: active = hit-call score of the fitted dose curve at least 0.9, where 1 is the maximum; inactive = score below 0.9.
# Columns and labels:
# [1] = biological target: Myc proto-oncogene protein (Homo sapiens) (UniProt P01106); test: ATG_Myc_CIS: Attagene CIS-FACTORIAL HepG2 Assay for human Myelocytomatosis (Myc) Proto-Oncogene Transcription Factor (AID 2282990); settings: HepG2, Attagene cis-reporter transcription factor activity; actives raise or lower the signal
# Procedure, shortened: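 After 24 h chemical treatment of HepG2 cells carrying multiplexed cis-regulated reporter constructs, reporter transcripts quantified by RT-PCR and capillary electrophoresis of fluorescent fragments. Gain or loss fitted against DMSO baseline.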
# [2] = ATG_NRF2_ARE_CIS: Attagene CIS-FACTORIAL HepG2 Assay for human Nuclear Factor Erythroid 2 Related Factor 2 (NFR2) response to Antioxidant Response Elements (ARE) (AID 2282992); settings: HepG2 Attagene ARE/NRF2 reporter, transcription factor activity; actives raise or lower the signal;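 as to AC50: reporter mRNA level measured by RT-PCR and capillary electrophoresis fluorescence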
# Procedure, shortened: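 HepG2 cells transiently transfected with multiplexed cis-regulated reporter transcription units measure endogenous transcription factor activity. Reporter mRNA at 24 h is quantified by RT-PCR, fluorescent labelling and capillary electrophoresis, with bidirectional fitting relative to DMSO.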
# [3] = ATG_Oct_MLP_CIS: Attagene CIS-FACTORIAL HepG2 Assay for human Octamer-Binding Transcription Factor (Oct) (AID 2282993); settings: HepG2 Attagene cis-factorial Oct reporter, mRNA; actives raise or lower the signal
# Procedure, shortened: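 HepG2 cells transiently transfected with cis-element-driven reporter transcription units (endogenous TF activity); 24 h compound exposure. Reporter mRNA quantified by RT-PCR, 6-FAM labelling, HpaI digestion and capillary electrophoresis; bidirectional fit versus DMSO baseline.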
# [4] = biological target: Cellular tumor antigen p53 (Homo sapiens) (UniProt P04637); test: ATG_p53_CIS: Attagene CIS-FACTORIAL HepG2 Assay for human p53 Transcription Factor (AID 2282994); settings: HepG2 p53 cis-element reporter, Attagene mRNA; actives raise or lower the signal
# Procedure, shortened: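 HepG2 cells transiently transfected with multiplexed cis-regulated reporter transcription units read endogenous TF activity. After 24 h compound exposure, reporter mRNA was quantified by RT-PCR, fluorescent labelling, HpaI digestion and capillary electrophoresis; bidirectional fits versus DMSO baseline.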
# [5] = BSK_3C_TissueFactor: BioMAP Diversity Plus: 3C Assay for Tissue Factor Biomarker Activity (AID 2282997); settings: BioMAP 3C HUVEC, tissue factor biomarker readout; actives raise or lower the signal
# Procedure, shortened: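 Values derive from bidirectional curve fitting against DMSO of Tissue Factor ELISA signals, taken 24 h after dosing primary human umbilical vein endothelial cells.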
# [6] = BSK_3C_uPAR: BioMAP Diversity Plus: 3C Assay for Urokinase-type plasminogen activator receptor (uPAR) Biomarker Activity (AID 2282998); settings: BioMAP 3C HUVEC, uPAR biomarker ELISA; actives raise or lower the signal
# Procedure, shortened: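 Primary human umbilical vein endothelial cells, 3C system; surface uPAR measured by ELISA 24 h after dosing. Cytotoxicity via SRB total protein in parallel cultures; bidirectional fit against DMSO.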
# [7] = BSK_4H_Eotaxin3: BioMAP Diversity Plus: 4H Assay for Eotaxin 3 Biomarker Activity (AID 2283000); settings: primary human endothelial cells (HUVEC); actives raise or lower the signal;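 as to outcome: CCL26 protein level quantified by ELISA in parallel with SRB cytotoxicity check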
# Procedure, shortened: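 Endothelial primary cells (human umbilical vein) exposed to compound for 24 h. ELISA detection of Eotaxin-3.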
# [8] = biological target: human Peroxisome Proliferator-activated Receptor alpha (PPARa), PPARA (gene 5465) (UniProt Q07869); test: ATG_PPARa_TRANS: Attagene TRANS-FACTORIAL HepG2 Assay for human Peroxisome Proliferator-activated Receptor alpha (PPARa) (AID 2283001; active = hit-call score of the fitted dose curve at least 0.9, where 1 is the maximum)
# Procedure, shortened: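 Read-out is fluorescence of reporter cDNA fragments resolved by capillary electrophoresis after RT-PCR. Human HepG2 liver cells carried transfected PPARa-Gal4 chimera and GAL4-UAS reporter units, treated 24 h; activity scored as increase over DMSO.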
# [9] = biological target: human Peroxisome Proliferator-activated Receptor delta (PPARd), PPARD (gene 5467) (UniProt Q03181); test: ATG_PPARd_TRANS: Attagene TRANS-FACTORIAL HepG2 Assay for human Peroxisome Proliferator-activated Receptor delta (PPARd) (AID 2283002; active = hit-call score of the fitted dose curve at least 0.9, where 1 is the maximum)
# Procedure, shortened: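 Read-out is induced reporter mRNA, quantified by RT-PCR with fluorescent labelling and capillary electrophoresis after 24 h dosing. Cells are HepG2 transiently carrying multiple GAL4-UAS reporter units driven by exogenous NR-GAL4 chimeras; DMSO serves as baseline.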
# [10] = read-out: Intercellular Adhesion Molecule 1 (ICAM1), ICAM1 (gene 3383); test: BSK_3C_ICAM1: BioMAP Diversity Plus: 3C Assay for Intercellular Adhesion Molecule 1 (ICAM1) Biomarker Activity (AID 2283003); settings: primary human endothelial cells (HUVEC); actives raise or lower the signal
# Procedure, shortened: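 HUVEC primary cells stimulated under 3C conditions; ICAM1 measured by ELISA 24 h after compound dosing. Curves fitted bidirectionally against the DMSO baseline. Overt cytotoxicity checked by SRB staining of parallel cultures.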
# [11] = BSK_3C_Proliferation: Cell Proliferation Assessment in the BioMAP Diversity Plus: 3C Assay (AID 2283006); settings: primary human endothelial cells (HUVEC);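 as to AC50: potency may reflect either rise or fall in cell number versus DMSO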
# Procedure, shortened: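 Subconfluent HUVEC (3C system) cultured with chemical; relative cell number read at 48 h by sulforhodamine B total-protein staining (0.1% SRB after 10% TCA fixation, 560 nm). Bidirectional fit relative to DMSO.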
# [12] = biological target: Peroxisome proliferator-activated receptor gamma (Homo sapiens) (UniProt P37231); test: ATG_PPARg_TRANS: Attagene TRANS-FACTORIAL HepG2 Assay for human Peroxisome Proliferator-activated Receptor-gamma (PPARg) (AID 2283007; active = hit-call score of the fitted dose curve at least 0.9, where 1 is the maximum)
# Procedure, shortened: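 HepG2 cells are transiently transfected with GAL4-UAS reporter units driven by chimeric NR-Gal4 fusions and dosed for 24 h. Reporter mRNA is quantified by RT-PCR, 6-FAM labelling, HpaI digestion and capillary electrophoresis. Induction is scored against DMSO.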
# [13] = biological target: Nuclear receptor subfamily 1 group I member 2 (Homo sapiens) (UniProt O75469); test: ATG_PXR_TRANS: Attagene TRANS-FACTORIAL HepG2 Assay for human Pregnane X Receptor (PXR) (AID 2283008; active = hit-call score of the fitted dose curve at least 0.9, where 1 is the maximum)
# Procedure, shortened: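 HepG2 cells transiently transfected with multiple reporter units, here a PXR-GAL4 chimera driving a GAL4-UAS reporter; 24 h compound exposure. Reporter mRNA measured by RT-PCR, FAM labelling and capillary electrophoresis; gain of signal fitted against DMSO baseline.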
# [14] = biological target: human RAR-related Orphan Receptor beta (RORb), RORB (gene 6096) (UniProt Q92753); test: ATG_RORb_TRANS: Attagene TRANS-FACTORIAL HepG2 Assay for human RAR-related Orphan Receptor beta (RORb) (AID 2283010; active = hit-call score of the fitted dose curve at least 0.9, where 1 is the maximum)
# Procedure, shortened: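 HepG2 cells transiently transfected with GAL4-UAS reporter units expressing chimeric NR-Gal4 protein; reporter mRNA measured 24 h after dosing by RT-PCR, 6-FAM labelling and capillary electrophoresis. Gain-of-signal fitted relative to DMSO baseline.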
# [15] = biological target: human RAR-related Orphan Receptor gamma (RORg), RORC (gene 6097) (UniProt P51449); test: ATG_RORg_TRANS: Attagene TRANS-FACTORIAL HepG2 Assay for human RAR-related Orphan Receptor gamma (RORg) (AID 2283011; active = hit-call score of the fitted dose curve at least 0.9, where 1 is the maximum)
# Procedure, shortened: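 Activity is scored as increase in GAL4-UAS reporter mRNA over DMSO, detected by fluorescent RT-PCR and capillary electrophoresis in HepG2 cells transiently expressing a RORg-Gal4 chimera, 24 h after dosing.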
# [16] = ATG_NF_kB_CIS: Attagene CIS-FACTORIAL HepG2 Assay for human Nuclear Factor Kappa B (NF-kB) (AID 2282991); settings: HepG2 Attagene cis-factorial NF-kB reporter mRNA; actives raise or lower the signal
# Procedure, shortened: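 HepG2 cells transfected with cis-promoter-driven reporter units, so endogenous transcription factor activity is measured. Reporter mRNA quantified 24 h after dosing by RT-PCR and capillary electrophoresis, with bidirectional fitting against DMSO.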
# [17] = biological target: human Retinoic Acid Receptor gamma (RARg), RARG (gene 5916) (UniProt P13631); test: ATG_RARg_TRANS: Attagene TRANS-FACTORIAL HepG2 Assay for human Retinoic Acid Receptor gamma (RARg) (AID 2283009; active = hit-call score of the fitted dose curve at least 0.9, where 1 is the maximum;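 as to AC50: AC50 is for reporter induction above DMSO meaning RARg activation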)
# Procedure, shortened: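 HepG2 transiently transfected with GAL4-UAS reporter units and chimeric NR-Gal4 constructs; 24 h compound exposure. Reporter mRNA quantified by RT-PCR, FAM labeling, HpaI digestion and capillary electrophoresis; gain-of-signal versus DMSO.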
# [18] = biological target: human Retinoic Acid Receptor beta (RARb), RARB (gene 5915) (UniProt P10826); test: ATG_RARb_TRANS: Attagene TRANS-FACTORIAL HepG2 Assay for human Retinoic Acid Receptor beta (AID 2283004; active = hit-call score of the fitted dose curve at least 0.9, where 1 is the maximum)
# Procedure, shortened: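 HepG2, transient MRTU transfection, NR–Gal4 chimera, 24 h treatment; RT-PCR plus CE fluorescence detection of reporter mRNA; gain of signal vs DMSO.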
# [19] = biological target: Retinoic acid receptor alpha (Homo sapiens) (UniProt P10276); test: ATG_RARa_TRANS: Attagene TRANS-FACTORIAL HepG2 Assay for human Retinoic Acid Receptor alpha (RARa) (AID 2283005; active = hit-call score of the fitted dose curve at least 0.9, where 1 is the maximum)
# Procedure, shortened: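 Reporter transcripts, measured by RT-PCR with fluorescent labeling and capillary electrophoresis after 24 h dosing, reflect activity of an exogenous human RARa–GAL4 fusion in transiently transfected HepG2. Fitted for increase relative to DMSO.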
# Peroxisome proliferator-activated receptor gamma (Homo sapiens), sequence (P37231 whole entry, looked up, the tested form may be a part): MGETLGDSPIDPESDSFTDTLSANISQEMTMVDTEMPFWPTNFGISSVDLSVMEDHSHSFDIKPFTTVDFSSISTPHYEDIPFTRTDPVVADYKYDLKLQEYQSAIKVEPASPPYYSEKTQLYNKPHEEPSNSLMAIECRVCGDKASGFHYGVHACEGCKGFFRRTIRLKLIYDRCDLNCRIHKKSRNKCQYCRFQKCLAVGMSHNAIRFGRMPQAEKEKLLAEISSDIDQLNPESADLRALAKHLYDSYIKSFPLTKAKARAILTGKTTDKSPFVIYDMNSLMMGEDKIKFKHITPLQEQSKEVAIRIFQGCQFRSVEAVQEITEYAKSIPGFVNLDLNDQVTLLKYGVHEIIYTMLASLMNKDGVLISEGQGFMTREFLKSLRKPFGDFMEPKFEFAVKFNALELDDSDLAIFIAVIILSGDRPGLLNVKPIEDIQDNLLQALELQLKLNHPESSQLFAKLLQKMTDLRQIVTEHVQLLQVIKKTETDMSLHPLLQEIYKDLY
# Myc proto-oncogene protein (Homo sapiens), sequence (P01106 whole entry, looked up, the tested form may be a part): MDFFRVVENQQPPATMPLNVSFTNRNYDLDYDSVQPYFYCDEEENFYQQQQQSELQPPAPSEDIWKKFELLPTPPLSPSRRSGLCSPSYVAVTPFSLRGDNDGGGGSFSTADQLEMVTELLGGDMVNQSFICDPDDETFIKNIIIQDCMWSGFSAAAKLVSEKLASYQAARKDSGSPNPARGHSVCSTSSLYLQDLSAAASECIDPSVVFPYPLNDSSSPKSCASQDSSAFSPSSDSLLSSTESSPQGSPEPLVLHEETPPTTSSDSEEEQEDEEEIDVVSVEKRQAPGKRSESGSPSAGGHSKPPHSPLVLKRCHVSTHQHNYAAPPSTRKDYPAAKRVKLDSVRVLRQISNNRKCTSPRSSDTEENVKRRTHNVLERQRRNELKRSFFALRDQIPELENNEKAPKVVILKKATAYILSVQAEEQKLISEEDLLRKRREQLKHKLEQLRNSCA
# Cellular tumor antigen p53 (Homo sapiens), sequence (P04637 whole entry, looked up): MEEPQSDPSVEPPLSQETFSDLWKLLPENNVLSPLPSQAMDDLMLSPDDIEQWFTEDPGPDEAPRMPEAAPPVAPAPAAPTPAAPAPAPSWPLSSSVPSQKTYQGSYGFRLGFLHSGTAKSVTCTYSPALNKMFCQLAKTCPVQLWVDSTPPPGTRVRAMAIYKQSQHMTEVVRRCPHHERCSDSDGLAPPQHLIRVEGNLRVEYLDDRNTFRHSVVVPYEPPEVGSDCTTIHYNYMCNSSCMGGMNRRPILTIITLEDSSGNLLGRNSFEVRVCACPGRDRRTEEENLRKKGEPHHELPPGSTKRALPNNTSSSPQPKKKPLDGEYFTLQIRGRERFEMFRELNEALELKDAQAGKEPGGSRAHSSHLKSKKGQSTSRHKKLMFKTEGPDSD
# human Retinoic Acid Receptor gamma (RARg), RARG (gene 5916), sequence (P13631 whole entry, looked up, the tested form may be a part): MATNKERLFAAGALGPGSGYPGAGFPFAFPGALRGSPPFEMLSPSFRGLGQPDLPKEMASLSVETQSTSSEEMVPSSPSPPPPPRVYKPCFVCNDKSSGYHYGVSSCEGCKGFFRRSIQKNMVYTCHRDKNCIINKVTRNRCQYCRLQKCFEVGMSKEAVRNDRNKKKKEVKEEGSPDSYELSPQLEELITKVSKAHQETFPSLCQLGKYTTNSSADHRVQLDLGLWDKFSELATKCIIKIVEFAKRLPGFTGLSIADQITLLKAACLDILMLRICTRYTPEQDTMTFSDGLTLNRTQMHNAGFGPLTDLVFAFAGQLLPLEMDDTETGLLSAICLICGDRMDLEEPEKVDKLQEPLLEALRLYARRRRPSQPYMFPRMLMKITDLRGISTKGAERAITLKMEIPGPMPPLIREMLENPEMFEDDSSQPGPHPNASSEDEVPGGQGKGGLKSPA
# human RAR-related Orphan Receptor beta (RORb), RORB (gene 6096), sequence (Q92753 whole entry, looked up, the tested form may be a part): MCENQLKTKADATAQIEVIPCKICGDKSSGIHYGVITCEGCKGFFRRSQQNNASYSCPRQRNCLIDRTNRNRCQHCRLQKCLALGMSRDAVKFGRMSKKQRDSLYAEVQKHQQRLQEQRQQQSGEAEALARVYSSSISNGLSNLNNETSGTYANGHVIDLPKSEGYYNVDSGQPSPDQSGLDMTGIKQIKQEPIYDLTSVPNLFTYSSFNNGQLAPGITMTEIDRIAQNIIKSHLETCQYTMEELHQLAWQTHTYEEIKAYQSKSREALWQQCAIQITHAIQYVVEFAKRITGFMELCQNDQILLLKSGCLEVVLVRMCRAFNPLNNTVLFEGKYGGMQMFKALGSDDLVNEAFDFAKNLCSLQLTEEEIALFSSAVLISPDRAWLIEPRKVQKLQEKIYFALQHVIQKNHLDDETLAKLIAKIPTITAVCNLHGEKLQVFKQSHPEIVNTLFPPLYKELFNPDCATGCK
# human Peroxisome Proliferator-activated Receptor alpha (PPARa), PPARA (gene 5465), sequence (Q07869 whole entry, looked up, the tested form may be a part): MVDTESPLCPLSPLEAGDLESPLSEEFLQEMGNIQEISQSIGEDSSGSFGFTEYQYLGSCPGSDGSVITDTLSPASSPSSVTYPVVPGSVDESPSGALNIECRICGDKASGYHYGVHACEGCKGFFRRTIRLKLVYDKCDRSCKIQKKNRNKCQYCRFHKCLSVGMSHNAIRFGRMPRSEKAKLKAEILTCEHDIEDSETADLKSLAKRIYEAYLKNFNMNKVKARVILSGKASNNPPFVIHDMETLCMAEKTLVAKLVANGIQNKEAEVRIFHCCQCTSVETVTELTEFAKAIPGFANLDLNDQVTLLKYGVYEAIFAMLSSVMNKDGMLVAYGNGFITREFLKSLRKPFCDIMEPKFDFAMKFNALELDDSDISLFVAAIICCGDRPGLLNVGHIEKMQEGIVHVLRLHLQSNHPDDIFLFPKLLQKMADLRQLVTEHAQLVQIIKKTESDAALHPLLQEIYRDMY
# Nuclear receptor subfamily 1 group I member 2 (Homo sapiens), sequence (O75469 whole entry, looked up, the tested form may be a part): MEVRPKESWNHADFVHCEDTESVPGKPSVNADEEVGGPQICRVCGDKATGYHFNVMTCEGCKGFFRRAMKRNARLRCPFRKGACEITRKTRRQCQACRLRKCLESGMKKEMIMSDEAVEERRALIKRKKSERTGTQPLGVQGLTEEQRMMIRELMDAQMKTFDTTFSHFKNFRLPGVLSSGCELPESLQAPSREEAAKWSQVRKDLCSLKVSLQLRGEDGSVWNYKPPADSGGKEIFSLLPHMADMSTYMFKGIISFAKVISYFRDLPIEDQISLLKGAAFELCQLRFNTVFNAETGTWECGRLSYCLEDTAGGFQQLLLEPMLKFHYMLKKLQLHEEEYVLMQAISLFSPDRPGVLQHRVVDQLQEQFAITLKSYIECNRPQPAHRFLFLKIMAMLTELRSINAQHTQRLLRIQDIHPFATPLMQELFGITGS
# human Peroxisome Proliferator-activated Receptor delta (PPARd), PPARD (gene 5467), sequence (Q03181 whole entry, looked up, the tested form may be a part): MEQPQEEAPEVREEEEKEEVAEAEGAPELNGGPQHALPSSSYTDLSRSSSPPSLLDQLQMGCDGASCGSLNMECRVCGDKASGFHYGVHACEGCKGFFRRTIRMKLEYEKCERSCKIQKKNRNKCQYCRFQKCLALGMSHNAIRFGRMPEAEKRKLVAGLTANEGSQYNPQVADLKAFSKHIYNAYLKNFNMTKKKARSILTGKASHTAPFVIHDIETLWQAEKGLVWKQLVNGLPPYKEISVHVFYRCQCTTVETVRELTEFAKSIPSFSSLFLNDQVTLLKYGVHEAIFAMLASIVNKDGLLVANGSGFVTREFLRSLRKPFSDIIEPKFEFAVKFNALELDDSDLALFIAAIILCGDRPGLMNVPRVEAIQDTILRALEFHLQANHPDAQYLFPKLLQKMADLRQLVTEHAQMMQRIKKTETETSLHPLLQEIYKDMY
# human RAR-related Orphan Receptor gamma (RORg), RORC (gene 6097), sequence (P51449 whole entry, looked up, the tested form may be a part): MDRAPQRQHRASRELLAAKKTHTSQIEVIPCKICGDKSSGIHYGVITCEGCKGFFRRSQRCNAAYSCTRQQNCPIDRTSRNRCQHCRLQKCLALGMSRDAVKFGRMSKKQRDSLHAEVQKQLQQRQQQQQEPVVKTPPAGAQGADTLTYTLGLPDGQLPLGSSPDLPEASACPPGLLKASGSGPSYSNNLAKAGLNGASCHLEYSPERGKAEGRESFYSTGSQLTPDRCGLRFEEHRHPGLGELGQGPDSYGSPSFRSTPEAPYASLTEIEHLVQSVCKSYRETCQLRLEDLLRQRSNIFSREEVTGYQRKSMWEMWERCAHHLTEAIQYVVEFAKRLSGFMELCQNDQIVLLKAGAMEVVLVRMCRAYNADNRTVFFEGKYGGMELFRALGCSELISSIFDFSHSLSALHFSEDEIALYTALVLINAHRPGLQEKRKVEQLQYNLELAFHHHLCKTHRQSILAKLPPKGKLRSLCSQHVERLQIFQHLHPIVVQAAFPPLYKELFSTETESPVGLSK
# human Retinoic Acid Receptor beta (RARb), RARB (gene 5915), sequence (P10826 whole entry, looked up, the tested form may be a part): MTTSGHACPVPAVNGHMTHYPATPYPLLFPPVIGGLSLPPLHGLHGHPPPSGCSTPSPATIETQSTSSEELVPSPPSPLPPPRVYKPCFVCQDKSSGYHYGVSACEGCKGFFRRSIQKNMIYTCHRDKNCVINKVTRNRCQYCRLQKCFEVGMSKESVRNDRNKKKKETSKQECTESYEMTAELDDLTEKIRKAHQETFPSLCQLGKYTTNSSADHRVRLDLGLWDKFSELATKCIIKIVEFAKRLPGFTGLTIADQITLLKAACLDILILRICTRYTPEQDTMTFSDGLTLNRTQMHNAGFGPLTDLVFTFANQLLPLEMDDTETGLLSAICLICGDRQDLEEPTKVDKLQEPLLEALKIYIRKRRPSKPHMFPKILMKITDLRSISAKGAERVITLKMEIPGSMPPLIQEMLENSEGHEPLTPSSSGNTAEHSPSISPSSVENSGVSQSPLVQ
smiles,measurement,setting,value
CCOC(=O)CCN(SN(C)C(=O)Oc1cccc2c1OC(C)(C)C2)C(C)C,outcome,[1],inactive
same,AC50,[2],26.2 µM (active)
same,outcome,[3],inactive
same,outcome,[4],inactive
same,AC50,[5],31.1 µM (active)
same,AC50,[6],32.5 µM (active)
same,AC50,[7],28.8 µM (active)
same,outcome,[8],inactive
same,outcome,[9],inactive
same,outcome,[10],inactive
same,AC50,[11],23.3 µM (active)
same,AC50,[12],0.713 µM (active)
O=C1C=CC(=O)c2ccccc21,outcome,[1],inactive
same,AC50,[2],2.23 µM (active)
same,outcome,[3],inactive
same,outcome,[4],inactive
same,AC50,[5],1.93 µM (active)
same,AC50,[6],1.7 µM (active)
same,AC50,[7],2.17 µM (active)
same,outcome,[8],inactive
same,AC50,[10],5.9 µM (active)
same,AC50,[11],0.46 µM (active)
same,AC50,[12],5.98 µM (active)
same,outcome,[13],inactive
same,outcome,[14],inactive
same,outcome,[15],inactive
C=CCOC(F)(C(F)(F)F)C(F)(F)F,outcome,[1],inactive
same,outcome,[16],inactive
same,outcome,[2],inactive
same,outcome,[4],inactive
same,outcome,[8],inactive
same,outcome,[9],inactive
same,outcome,[12],inactive
O=C(Cc1ccccc1)OCCc1ccccc1,outcome,[1],inactive
same,outcome,[2],inactive
same,outcome,[3],inactive
same,outcome,[4],inactive
same,outcome,[5],inactive
same,outcome,[6],inactive
same,outcome,[7],inactive
same,outcome,[8],inactive
same,outcome,[9],inactive
same,outcome,[10],inactive
same,outcome,[11],inactive
same,outcome,[12],inactive
same,outcome,[17],inactive
same,outcome,[15],inactive
Nc1cccnc1,outcome,[1],inactive
same,outcome,[2],inactive
same,outcome,[3],inactive
same,outcome,[4],inactive
same,outcome,[8],inactive
same,outcome,[9],inactive
same,outcome,[12],inactive
Cc1ccc2nc3sc(=O)sc3nc2c1,AC50,[1],6.38 µM (active)
same,AC50,[2],4.06 µM (active)
same,AC50,[3],6.95 µM (active)
same,outcome,[4],inactive
same,outcome,[5],inactive
same,AC50,[6],3.43 µM (active)
same,AC50,[7],5.95 µM (active)
same,outcome,[8],inactive
same,AC50,[10],7.74 µM (active)
same,outcome,[18],inactive
same,outcome,[19],inactive
same,AC50,[11],7.3 µM (active)
same,AC50,[12],2 µM (active)
same,AC50,[13],6.31 µM (active)
same,AC50,[17],17.7 µM (active)
same,outcome,[14],inactive
CCOC(=O)OC1=C(c2cc(C)ccc2C)C(=O)NC12CCC(OC)CC2 (stereo not drawn),outcome,[1],inactive
same,AC50,[2],69.8 µM (active)
same,outcome,[3],inactive
same,outcome,[4],inactive
same,outcome,[8],inactive
same,outcome,[9],inactive
same,outcome,[12],inactive
same,outcome,[13],inactive
COC(=O)c1cc(Oc2ccc(Cl)cc2Cl)ccc1[N+](=O)[O-],outcome,[1],inactive
same,outcome,[16],inactive
same,AC50,[2],56.8 µM (active)
same,outcome,[4],inactive
same,outcome,[8],inactive
same,outcome,[9],inactive
same,AC50,[12],20 µM (active)
same,AC50,[13],13.7 µM (active)
same,outcome,[17],inactive
C1CCC(C2CCCCC2)CC1,outcome,[1],inactive
same,outcome,[16],inactive
same,AC50,[2],23.8 µM (active)
same,outcome,[9],inactive
same,outcome,[18],inactive
same,outcome,[13],inactive
same,outcome,[14],inactive
CCCCCCCCCCCCN(C)C,AC50,[1],50.9 µM (active)
same,AC50,[2],46.9 µM (active)
same,AC50,[3],54.9 µM (active)
same,AC50,[4],33.4 µM (active)
same,outcome,[5],inactive
same,outcome,[6],inactive
same,outcome,[7],inactive
same,outcome,[8],inactive
same,outcome,[9],inactive
same,outcome,[10],inactive
same,outcome,[11],inactive
same,outcome,[12],inactive
same,outcome,[13],inactive
same,outcome,[17],inactive
